High-throughput results (PubChem BioAssay)
ssDAF-12 act = activates DAF-12 receptor from parasite S. stercoralis; HEK293 ssDAF-12/GRIP1 lit1-tk-luc reporter, luminescence; % of 3 µM dafachronic acid response; activation, % at 6.8 µM; 370,000 tested, 1% active;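 active = activation above the mean over all tested compounds plus 3 SD, cut at about 0.9% in these data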
hcDAF12 agonist = H. contortus DAF-12 activation, primary screen; 370,000 tested, 1.4% active; AID 652067; HEK293 hcDAF-12 lit1-tk-luc reporter, luminescence; 0% DMSO, 100% Δ7-dafachronic acid; activation, % at 6.8 µM;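 active = activation above the mean of all tested compounds plus 3 SD, cut at about 5.5% in these data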
DAX1 inh-1 = inhibits human nuclear receptor DAX1. P51843. HEK293 Gal4-DAX1 luciferase reporter, luminescence. inhibition, % at 6.75 µM. 340,000 tested, 0.99% active;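 active = inhibition above the mean over all tested compounds plus 3 SD, cut at about 4.2% in these data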;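 also: inhibition shows as a rise in luminescence from relieved DAX1 repression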
Target sequence (P51843 207-470 limits assumed): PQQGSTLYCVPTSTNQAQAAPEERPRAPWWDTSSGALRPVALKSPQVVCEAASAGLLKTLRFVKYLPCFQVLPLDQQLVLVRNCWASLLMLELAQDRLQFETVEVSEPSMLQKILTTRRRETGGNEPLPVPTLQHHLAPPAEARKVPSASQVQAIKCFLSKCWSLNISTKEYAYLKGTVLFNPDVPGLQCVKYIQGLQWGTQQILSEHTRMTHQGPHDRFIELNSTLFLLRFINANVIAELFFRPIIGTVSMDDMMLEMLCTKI
AHR act = activates the human aryl hydrocarbon receptor; AHR-responsive luciferase reporter cells, luminescence; activation, % at 5 µM; 320,000 tested, 2.5% active; in the data active = activation above about 47%
DAX1 inh-2 = inhibitors of DAX1 repression of SF-1 activated StAR promoter | HEK293T StAR-luciferase reporter, SF-1/DAX-1 repression relief | inhibition, % at 6.8 µM | 370,000 tested, 1.1% active | AID 652010;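 active = inhibition above the mean over all tested compounds plus 3 SD, cut at about 3.6% in these data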;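 also: higher inhibition means more luminescence from relief of DAX-1 repression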
hgDAF-12 ag = activates the H. glycines DAF-12 receptor ligand-binding domain. HEK293 GAL4-hgDAF12 UAS-luciferase reporter, agonist luminescence; normalized to butyrate control. activation, % at 6.8 µM. 370,000 tested, 1.8% active. AID 687014;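 active = activation above a cutoff set at the mean of all screened compounds plus 3 SD, cut at about 10% in these data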
hgDAF12 conf = hgDAF-12 agonism, confirmation assay | shares compounds with hgDAF-12 ag | HEK293 GAL4-hgDAF12 luciferase reporter, agonist mode; percent of butyrate response | activation, % at 6.8 µM | 3,300 tested, 80% active | AID 743050;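 active = mean activation over triplicate wells above the hit cutoff derived from the earlier primary screen, cut at about 11% in these data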
LXRb DAF12 ctr = LXR-beta agonism as DAF-12 counter-screen | activation, % at 6.8 µM | 3,300 tested, under 10 active | AID 743051 | shares compounds with hgDAF-12 ag | HEK293 Gal4-LXR luciferase reporter, 24 h;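 active = mean activation of the triplicate above a set limit carried over from the primary screen, none filed active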
Each line names hits and unclear results; the compound was inactive in the other large screens (follow-up assays come after a bar, where shown). This is a sample that favours compounds with a hit; in the whole collection about 5.7% have one here.

CC(=O)Nc1cccc(NC(=O)c2ccc(COc3ccccc3)cc2)c1	hgDAF-12 ag 13.4 (no result: AHR act) | hgDAF12 conf 17.1 | LXRb DAF12 ctr inactive
Cc1ccc(-c2nc3ccccn3c2C=O)cc1	hcDAF12 agonist 5.8, hgDAF-12 ag 14 | hgDAF12 conf 12 | LXRb DAF12 ctr inactive
O=C(NNC1CC(=O)N(c2ccc(Cl)cc2)C1=O)c1ccccc1Cl (stereo not given)	none
CS(=O)(=O)N1N=C(c2ccc(Br)cc2)CC1c1cccs1 (stereo not given)	hgDAF-12 ag 14 | hgDAF12 conf inactive | LXRb DAF12 ctr inactive
Cc1ccc(NC(=O)c2ccc(CSc3nnc(C)s3)cc2)cc1	hgDAF-12 ag 16.1 | hgDAF12 conf 13.8 | LXRb DAF12 ctr inactive
C=CCNC(=S)Nc1sc2c(c1C(=O)OCC)CCN(C(=O)OCC)C2	none
COc1ccc(-c2cc(=O)c3cc(C)ccc3[nH]2)cc1	hcDAF12 agonist 5.7, hgDAF-12 ag 16 | hgDAF12 conf 16 | LXRb DAF12 ctr inactive
Cc1cccc(NC(=S)NNC(=O)c2sccc2C)c1	hgDAF-12 ag 13 | hgDAF12 conf inactive | LXRb DAF12 ctr inactive
Nc1ccccc1SCc1cn2cccnc2n1	hgDAF-12 ag 14 | hgDAF12 conf inactive | LXRb DAF12 ctr inactive
O=C(CN1CCCCCC1)Nc1nc2ccccc2s1	none (no result: AHR act)
CSc1ccc(-c2cc(=O)c3ccccc3o2)cc1	ssDAF-12 act 3.1, hcDAF12 agonist 10, DAX1 inh-2 3.9, hgDAF-12 ag 18 | hgDAF12 conf 18 | LXRb DAF12 ctr inactive
N#C/C(=C\c1ccc(OCc2cccc(C(=O)O)c2)cc1)C(=O)NCc1ccco1	DAX1 inh-2 3.8, hgDAF-12 ag 15 | hgDAF12 conf 18 | LXRb DAF12 ctr inactive
CCCc1ccc(-c2cc(NC(=O)CSc3nnc(N)s3)n(-c3ccccc3)n2)cc1	DAX1 inh-2 4.1, hgDAF-12 ag 13.7 | hgDAF12 conf 18.5 | LXRb DAF12 ctr inactive
CC[C@@H](CCCc1ccc(OC)cc1)CCC(=O)N(c1ccccc1)c1ccccc1	none (no result: DAX1 inh-1, AHR act)
CCOC(=O)N1CCN(S(=O)(=O)c2c(C)nc3scc(C)n3c2=O)CC1	none
Cc1cc(C(=O)COC(=O)c2ccc[nH]c2=O)c(C)n1CCc1ccc(F)cc1	none
Fc1ccccc1Cn1nnc(-c2ccc3c(c2)OCO3)n1	ssDAF-12 act 1.3, DAX1 inh-2 3.7, hgDAF-12 ag 14 | hgDAF12 conf 19 | LXRb DAF12 ctr inactive
Cc1ccc(C(=O)Nc2nnc(C)s2)cc1	DAX1 inh-2 4.3, hgDAF-12 ag 15.9 (no result: DAX1 inh-1) | hgDAF12 conf 12.1 | LXRb DAF12 ctr inactive
Cc1nc2cc(NCc3ccc(Cl)cc3)ccc2n1C	ssDAF-12 act 1.6, DAX1 inh-1 4.7, hgDAF-12 ag 14 | hgDAF12 conf 14 | LXRb DAF12 ctr inactive
Nc1ccc(-c2nc3ccc([N+](=O)[O-])cc3[nH]2)cc1	DAX1 inh-2 4.3, hgDAF-12 ag 15.7 | hgDAF12 conf 14.8 | LXRb DAF12 ctr inactive
O=C(N/N=C/c1ccc(Br)cc1)c1ccc(Br)o1	hgDAF-12 ag 14 | hgDAF12 conf 15 | LXRb DAF12 ctr inactive
COc1ccc(NC(=O)Nc2nnc(Cc3ccccc3)s2)cc1	none
Cc1cc(OCC(=O)N2CCc3ccccc3C2)c(C)cc1Br	none (no result: AHR act)
COc1ccc(Cn2c(NC(=O)c3ccccc3)nc(Cc3ccccc3)c2Cc2ccccc2)c(OC)c1	none (no result: DAX1 inh-1, AHR act)
O=C(N/N=C1/CCc2ccccc21)C1CC1	none
O=C(Nc1nnc(C2CC2)s1)c1ccc(S(=O)(=O)c2ccccc2)cc1	none
CCCCOC(=O)Nc1ccc(N2CCCCC2)cc1	hgDAF-12 ag 13.4 | hgDAF12 conf 13.4 | LXRb DAF12 ctr inactive
O=C(c1ccco1)N1CCN(C2CC(=O)N(c3ccc(F)c(Cl)c3)C2=O)CC1 (stereo not given)	none
CCN(C[C@H]1N[C@@](Cc2ccccc2)(C(=O)OC)[C@H]2C(=O)N(C)C(=O)[C@@H]12)C(=O)COC	none
CC(=Nc1ccc(Br)cc1)c1sc2ccccc2c1O	hcDAF12 agonist 6.0, hgDAF-12 ag 13 | hgDAF12 conf 21 | LXRb DAF12 ctr inactive
COc1ccc(/C=N/NC(=O)c2cc(=O)[nH]c3ccccc23)cc1OC	none
CS(=O)(=O)N1N=C(c2cccs2)CC1c1ccccc1 (stereo not given)	none
